Screening data (PubChem)
TDP1 cell noCPT: qHTS for Inhibitors of human tyrosyl-DNA phosphodiesterase 1 (TDP1): qHTS in cells in absence of CPT | DT40 Tdp1-/- hTDP1 cells, no CPT, ATP luminescence, 48 h | Potency, µM (titrated, usually from 46.2 µM), most hits filed as inhibitors | hit rate 15% among 420,000 | AID 686978, 2013; note: nearly all actives have a fitted effect of over 55% in size
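Compound effects on proliferation are scored in DT40 Tdp1-/-;hTDP1 cells in the absence of CPT. ATP levels (CellTiter-Glo luminescence) are recorded after a ≥48 hr, 37 °C incubation.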
CtBP-E1A inh: blocks the CtBP interaction with E1A; hit rate 0.49% among 340,000; activity change, % (concentration not given with the values); AID 651724; AlphaScreen GST-E1A/His-CtBP binding, 1536-well; hits give low values; in the data active = activity change below about -65%; inconclusive = mostly about -30% to -63%
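Homogeneous bead-based format: GST-tagged E1A captured on glutathione donor beads, His-tagged CtBP on nickel acceptor beads; compounds precede bead addition by 2 h at 37 °C.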
TDP1 cell CPT: growth inhibition of DT40 Tdp1-/-;hTDP1 cells with camptothecin (screen for TDP1 inhibitors); chicken DT40 Tdp1-/-;hTDP1 cells + 20 nM CPT, ATP luminescence, 48 h; Potency, µM (series often up to 46.2 µM), actives largely listed as inhibitors; hit rate 12% among 420,000; note: nearly all actives have a fitted effect of over 55% in size
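Cell growth measured by CellTiter-Glo luminescence after a minimum 48 h, 37 C compound exposure with 20 nM CPT in Tdp1-knockout DT40 cells stably expressing hTDP1, seeded 400/well; qHTS titration format.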
Six1-Eya2 blk: blocks human Six1 binding to Eya2. Q15475+O00167. AlphaScreen GST-Six1/His-Eya2 binding, biochemical; hits give low values. activity change, % (no concentration beside the values). hit rate 0.56% among 360,000. AID 651725; in the data active = activity change below about -65%; inconclusive = mostly about -30% to -63%
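Compounds are tested against tagged Six1 and Eya2 proteins bridged by glutathione donor and nickel acceptor beads; after a one-hour incubation at 37 °C without light, AlphaScreen emission is recorded.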
TDP1 block: TDP1 (human) enzyme inhibition; AID 485290; recombinant TDP1, AlphaScreen DNA substrate cleavage; hit rate 0.28% among 350,000; Q9NUW8; Potency, µM (highest dose often 130 µM), usual class: inhibitors; note: nearly all actives have a fitted effect of over 40% in size
Target sequence (Q9NUW8 whole entry, looked up): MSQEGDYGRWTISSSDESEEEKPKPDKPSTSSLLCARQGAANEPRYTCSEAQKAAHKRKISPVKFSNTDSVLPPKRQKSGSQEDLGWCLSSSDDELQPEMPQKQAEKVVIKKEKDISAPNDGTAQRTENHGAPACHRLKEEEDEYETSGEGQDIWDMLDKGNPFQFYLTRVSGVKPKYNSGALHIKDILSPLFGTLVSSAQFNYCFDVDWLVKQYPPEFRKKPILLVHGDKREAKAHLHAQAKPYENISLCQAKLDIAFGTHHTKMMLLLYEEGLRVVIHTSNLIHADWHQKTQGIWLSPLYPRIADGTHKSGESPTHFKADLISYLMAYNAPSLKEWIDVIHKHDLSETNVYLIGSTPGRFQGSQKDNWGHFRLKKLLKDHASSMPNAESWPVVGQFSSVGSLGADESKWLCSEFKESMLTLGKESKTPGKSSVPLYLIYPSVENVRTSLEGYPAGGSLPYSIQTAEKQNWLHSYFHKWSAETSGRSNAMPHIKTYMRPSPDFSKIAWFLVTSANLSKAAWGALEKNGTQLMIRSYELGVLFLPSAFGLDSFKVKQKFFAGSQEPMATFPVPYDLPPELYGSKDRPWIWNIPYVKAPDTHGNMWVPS
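Enzyme-compound mixtures sat 15 min at room temperature, followed by a 5 min reaction with 15 nM final substrate and 10 min with AlphaScreen beads. Recombinant human Tdp1 was used at 1 nM final.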
IL1B secr inh: inflammasome signaling inhibition, IL-1 beta readout; THP-1 LPS/ATP IL-1B secretion, AlphaLISA, 16 h; hits give low values; activity change, % at 57.5 µM; hit rate 4.7% among 360,000; AID 743279; in the data active = activity change below about -50%; inconclusive = mostly about -30% to -49%
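Secreted IL-1B measured by AlphaLISA bead assay after 16 h compound exposure of THP-1 cells; compounds (final up to 57.5 uM) added 1 h before LPS (250 ng/mL) and ATP (1.25 mM) stimulation; lower signal means less secretion.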
A number is an active result; 0 = inactive; ? = inconclusive; - = not tested or not shown; ! = not confirmed by another sample; [ ] = dose if it differs, or a comment. Rows were chosen to be rich in hits. Some 18% of all compounds tested hit in one or more screens of this group. Unless noted, calls come from the whole dose curve; as a rule, active = well fitted curve in the direction sought with a large enough effect; inconclusive = small, poorly fitted or top-dose-only effect, or another doubt; inactive = no such curve, though single readings can be large; an effect the other way counts as inactive or inconclusive.

SMILES	TDP1 cell noCPT	CtBP-E1A inh	TDP1 cell CPT	Six1-Eya2 blk	TDP1 block	IL1B secr inh
CN(C)Cc1ccccc1-c1ccc2ncnc(N(C)C)c2c1	0	-	?	-	-	-
CC(C)[C@H](NC(=O)c1ccccc1F)C(=O)OCC(=O)Nc1sccc1C(N)=O	12µM	0	?	0	0	0
COc1cccc(NC(=O)C2CCCN(c3nnc(-n4c(C)ccc4C)s3)C2)c1 (stereo not given)	13µM	-	18µM	-	0	-
CCNc1nc(C#N)nc(Nc2ccccc2)n1	11µM	-	?	-	0	-
CCOc1cc(NC(=O)c2ccccn2)c(OCC)cc1NC(=O)c1cccc(C)c1	1.8µM	0	4.1µM	0	0	0
Cc1ccccc1-n1nc(-c2cccnc2)cc1C(=O)N/N=C/c1ccncc1	0	0	?	0	0	0
Cc1c(NC(=O)c2cccc(NC(=O)c3ccco3)c2)cccc1C(=O)O	0	0	0	0	0	0
CCCCCOc1ccc(C(=O)N(Cc2ccccc2)C2CCS(=O)(=O)C2)cc1 (stereo not given)	21µM	-	?	-	0	-
Cc1cccc(N2CCN(C(=O)c3cccc(-n4c(C)nc5cccnc54)c3)CC2C)c1 (stereo not given)	6.51µM	-	8.2µM	-	0	-
CN(C)C(=O)c1cc(C(=O)c2ccccc2Br)c[nH]1	0	-	0	0	-	0
CCOC(=O)c1c(NC(=O)CSC2=NN3CCCC(=O)N=C3S2)sc2c1CCCCC2	?	0	21µM	0	0	0
CC(=O)N1c2c(ccc3ccccc23)C(C)CC12CCCCC2 (stereo not given)	?	0	?	0	0	0
c1ccc2oc(CCc3nc4ccccc4o3)nc2c1	0	0	0	0	0	0
N#CC1C(=N)Cc2ccccc2-c2ccccc21 (stereo not given)	21µM	0	?	0	-	0
CC(C)Cc1nn2c(=O)cc(COc3ccc(NC(=O)c4ccco4)cc3)nc2s1	0	0	0	0	0	0
CCc1noc(C)c1C(=O)OCC(=O)Nc1ccc(F)cc1Cl	?	-	0	0	0	0
CC(C)C[C@H]1CNC(=O)C(=O)N1CC1CCN(CCc2ccc(-c3ccccc3)cc2)CC1	0	0	0	0	-	-67
CC(C)(C)C(=O)Cn1ncc(NC2CC2)c(Br)c1=O	0	0	0	0	0	0
O=C(c1ccccc1)C1CN(Cc2ccccc2)CCC1(O)c1ccccc1 (stereo not given)	11.6µM	0	7.31µM	0	0	?
CCOC(=O)c1nc(NCc2ccccc2)c2ccccc2n1	?	0	?	0	0	0
O=S(=O)(Nc1cccc(-c2ccc(N3CCOCC3)nn2)c1)c1ccc(F)cc1F	0	-	0	-	0	-
COc1ccc(-c2c(C#Cc3ccc(N(C)C)cc3)c3ccccc3n2C)cc1	?	?	23µM	?	0	0
CC(C)N(C=O)C1(C(=O)NC2CCCCC2)CCCCC1	0	0	0	0	0	0
COc1ccc(-c2cc(C(F)(F)F)n3nc(C(=O)O)cc3n2)cc1OC	0	?	0	-70	0	0
CC(=O)NCCc1nc2ccccc2n1CCCCOc1ccccc1	13µM	-	?	0	-	0
SMILES	TDP1 cell noCPT	CtBP-E1A inh	TDP1 cell CPT	Six1-Eya2 blk	TDP1 block	IL1B secr inh
O=C(Cc1ccc(Cl)cc1)c1c[nH]c(C(=O)NCc2cccnc2)c1	0	-	0	0	0	0
O=C(Nc1ccc(F)c(Cl)c1)N1CC=C(c2c[nH]c3ccccc23)CC1	16µM	-	23µM	-	0	-
COc1cccc(C(=O)NC2CCN(C(=O)N3c4ccccc4Sc4ccccc43)CC2)c1	?	0	?	0	0	-57
CCN(CC)S(=O)(=O)c1ccc(-c2nnc3sc4cccc(C)c4n23)cc1	?	0	23µM	0	0	0
CCCCC(=O)NC(=S)Nc1cc(C(=O)O)ccc1OC	0	0	0	0	0	0
COC(=O)c1ccc(C(NC(=O)OCc2ccccc2)/C(=C/[C@@H](C)C(=O)NCCc2c[nH]c3ccccc23)c2cccnc2)cc1 (stereo not given in full)	-	-	-	-	0	-
O=C(Nc1ccncc1)c1sc2ccccc2c1Cl	18µM	0	?	0	0	-55
COc1ccc(OC)c(NC(=O)CSc2nnc(-c3ccco3)n2-c2ccccc2)c1	?	0	21µM	0	0	0
Cc1ccc2cc(CN(C(=O)c3cccc(Cl)c3)c3ccccc3)c(=O)[nH]c2c1	18.4µM	-	11.6µM	-	0	-
O=C(N[C@H]1CC[C@H](CCNS(=O)(=O)c2ccc(Cl)cc2)O[C@@H]1CO)c1cccc(F)c1	?	0	?	0	-	0
CCn1c(-c2ccccc2O)n[nH]c1=S	0	0	0	0	0	0
C=CCN(CC=C)Cc1cc(=O)oc2ccc3ccccc3c12	16µM	0	16µM	0	-	0
O=C(CCN1C(=O)c2ccccc2C1=O)N1CCN(c2ccccc2)CC1	0	0	0	0	0	0
CCc1ccc(NC(=O)Cn2nc3c4ccccc4n(Cc4ccccc4)cc-3c2=O)cc1	0	-	0	-	0	-
CCN(CC)c1ccc(C(=O)OCC(=O)Nc2ccccc2-c2ccccc2)cc1	18µM	-	?	0	0	0
CN(C)C(CNC(=O)C1CCN(S(=O)(=O)c2cccc(C(F)(F)F)c2)CC1)c1ccccc1 (stereo not given)	0	0	0	0	0	0
Cc1ccc2c(=O)cc(C(=O)Nc3ccc(S(=O)(=O)N(C)Cc4ccccc4)cc3)oc2c1	?	-	?	-	0	-
CC(Oc1ccc2oc3ccccc3c2c1)C(=O)NC12CC3CC(CC(C3)C1)C2 (stereo not given)	29µM	0	16µM	0	0	0
CC(C)CCNC(=O)C(c1ccco1)N(Cc1cccs1)C(=O)Cn1nnc2ccccc21 (stereo not given)	?	0	26µM	0	0	0
COc1ccc(CCNC2=C(Cl)C(=O)N(CCc3ccc(OC)c(OC)c3)C2=O)cc1OC	10µM	0	15µM	0	0	0
Cc1oc(S(=O)(=O)N2CCCCC2)cc1NC(=O)Nc1ccc(F)cc1	?	-	0	0	0	0
Cc1cccc(NC(=O)Cn2c(O)c(N=NC(=O)c3ccncc3)c3ccccc32)c1	0	0	0	0	0	0
CCOC(=O)c1c(CN2CCN(c3ccccc3)CC2)oc2ccc(O)cc12	?	0	?	0	0	0
CCNC(=O)N(CC)C[C@H]1N[C@@](Cc2ccccc2)(C(=O)OC)[C@H]2C(=O)N(Cc3ccccc3)C(=O)[C@@H]12	0	0	0	0	0	0
